Screening data from PubChem BioAssay.
Most compounds without a hit are left out; they make up all but 11% or so of the library.
PI5P4K alpha inh = PI5P4K alpha (human) kinase inhibition | P48426 | PI5P4Kalpha enzyme, ADP-Glo luminescence, 60 min; active compounds read low | max response, % | 1.2% of 330,000 active | AID 652105; active = max response of -50% or lower; inconclusive = between -30% and -50%; inactive = -30% or higher; also: value at the top dose of about 77 µM; % is scaled to controls: 0 for no effect and ±100 for the full control effect
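Controls without substrate or without enzyme flank wells where PI5P4Kalpha converts substrate using 5 microM ATP (final). Incubation lasts 60 minutes at room temperature; ADP formed is read by ADP-Glo luminescence.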
G9a block = G9a (human) methyltransferase inhibition | 8.8% of 350,000 active | AID 504332 | G9a H3K9 monomethylation, AlphaScreen, 2 h | Q96KQ7 | Potency, µM (top dose mostly 102 µM), without a hit: top-dose activity, negative = inhibition, usual class: inhibitors; also: potency is read from the fitted curve at half-maximal effect; % is scaled to controls: 0 for no effect and ±100 for the full control effect; nearly all actives have a fitted effect of over 75% in size
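G9a (20 nM) preincubated 15 min RT with compounds, then 500 nM biotinylated H3K9 peptide and 20 uM SAM added; 2 h RT reaction. Monomethyl-H3K9 product detected by AlphaScreen with anti-H3K9me1 antibody, streptavidin donor and anti-rabbit IgG acceptor beads.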
L3MBTL1 block = inhibitors of human L3MBTL1 | 0.66% of 230,000 active | Potency, µM (highest dose often 57.1 µM), without a hit: at the top dose activity, negative = inhibition, most hits filed as inhibitors | AlphaScreen L3MBTL1–H3K9me1 peptide binding | Q9Y468 | AID 485360; also: potency is read from the fitted curve at half-maximal effect; % is scaled to controls: 0 for no effect and ±100 for the full control effect; nearly all actives have a fitted effect of over 60% in size
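Displacement of a biotinylated histone H3(1-15) peptide monomethylated at Lys9 (75 nM) from L3MBTL1 (50 nM) was measured by AlphaScreen after a 30 min room-temperature compound incubation; cefsulodin titration served as intraplate control.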
JMJD2A Tudor inh = blocks the human JMJD2A Tudor domain. O75164. AlphaScreen JMJD2A-Tudor / H3K4me3 peptide binding. Potency, µM (titrated, usually from 114 µM), inactives show top-dose activity change, negative = inhibition, most hits filed as inhibitors. 4.4% of 390,000 active. AID 504339; also: potency is read from the fitted curve at half-maximal effect; % is scaled to controls: 0 for no effect and ±100 for the full control effect; nearly all actives have a fitted effect of over 50% in size
HP1b chromo inh = inhibitors of HP1-beta chromodomain binding to methylated histone tails; AlphaScreen HP1-beta / biotin-H3K9me3 peptide binding; Potency, µM (highest dose often 114 µM), without a hit: at the highest dose activity change, negative = inhibition, most hits filed as inhibitors; 0.56% of 390,000 active; P83916; also: potency is read from the fitted curve at half-maximal effect; nearly all actives have a fitted effect of over 70% in size
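AlphaScreen: HP1-beta (50 nM) preformed 30 min with biotin-H3(1-18)K9me3 peptide (50 nM) in PBS pH 7.4, 0.01% Tween-20. Compound added for 30 min at RT, then streptavidin donor/nickel chelate acceptor beads (10 ug/mL) for 30 min.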
BAZ2B inh = BAZ2B (human) inhibition; AlphaScreen BAZ2B-H3K14Ac peptide displacement; 4.4% of 360,000 active; Q9UIF8; Potency, µM (series often up to 114 µM), without a hit: at the highest dose activity change, negative = inhibition, actives largely listed as inhibitors; also: potency is read from the fitted curve at half-maximal effect; % is scaled to controls: 0 for no effect and ±100 for the full control effect; nearly all actives have a fitted effect of over 60% in size
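Multi-concentration screen (max 110 uM) measuring displacement of acetylated histone H3 peptide from BAZ2B by AlphaScreen, using 50 nM protein, 50 nM peptide and 10 ug/mL streptavidin donor plus Ni-chelate acceptor beads.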
Numbers without * were called inactive; ? = inconclusive; . = no result given; [ ] = another dose, or the depositor's remark. Unless noted, calls follow the shape of the dose curve; as a rule, active = well fitted inhibition curve with a large enough effect; inconclusive = small, poorly fitted or top-dose-only effect; inactive = no such curve, though single readings can be large or run the other way.

SMILES	PI5P4K alpha inh	G9a block	L3MBTL1 block	JMJD2A Tudor inh	HP1b chromo inh	BAZ2B inh
O=C(Cn1cnc2c(oc3ccccc32)c1=O)Nc1ccccc1C(F)(F)F	.	-32%[59 µM]	.	-31%	18%	-2%
COc1ccc(CNc2ncnc3c2[nH]c2ccccc23)cc1	1	50µM*	-19%	?	-9%	-22%
Cc1cc2c(s1)c1cnn(Cc3ccc(F)cc3Cl)c(=O)c1n2C	.	.	.	-24%	.	.
CCCCC(NC(=O)Cc1c(C)c2cc3c(C)c(C)oc3c(C)c2oc1=O)C(=O)O (stereo not drawn)	9	7%	.	-7%	23%	-2%
Cc1c(C(=O)OCCOc2ccccc2)[nH]c2c1C(=O)CC(c1ccccc1Cl)C2 (stereo not drawn)	.	-2%[59 µM]	.	-8%	32%	-2%
Cc1cc(NC(=O)CCS(=O)(=O)c2cc(Br)cc3c2N(C(=O)C2CC2)CC3)ccc1Br	.	-35%[59 µM]	.	-11%	-10%	1%
COc1ccccc1NS(=O)(=O)c1cc(NC(=S)NCCN2CCOCC2)ccc1N1CCOCC1	-14	10µM*	-15%	?	?	?
Cn1c(CN2CCOCC2)c(C#N)c2ccccc21	.	32µM*	-10%	1%	30%	3%
CC(=O)c1cccc(NC2c3ncccc3C(=O)N2Cc2ccco2)c1 (stereo not drawn)	.	50µM*	?	-13%	25%	-31%
CN1/C(=C\C=[N+](C)c2ccccc2)C(C)(C)c2ccccc21	.	?	-7%	35µM*	15%	-36%
O=C(CSc1nc2ccccc2c(=O)[nH]1)Nc1ccc(C(=O)O)cc1	-88*	?	-5%	-12%	5%	?
COc1ccc(C(=O)Nc2nnc(CC(=O)N/N=C/c3ccc(O)cc3O)s2)cc1	.	-2%	.	.	.	-5%
COc1ccc(C(CCNCc2ccc(OC(C)C)cc2)C(C)C)cc1 (stereo not drawn)	-1	5%	-4%	-11%	22%	-8%
CCCCn1c(N)c(N(CC(C)C)C(=O)Cn2c(=O)oc3ccccc32)c(=O)[nH]c1=O	0	-27%	1%	-13%	-14%	5%
Cc1ccc(NC(=O)CCCn2c(=O)c3cccn3c3ccccc32)cc1C	.	2%[59 µM]	.	-9%	36%	1%
CCOc1ccc(CN2CCc3nc(Nc4ccc(OC)cc4OC)ncc3C2)cc1	.	?	.	50µM*	-36%	-37%
CCOc1ccc(CC(=O)C2C(=O)CCCC2=O)cc1OCC	-6	11µM*	3%	25µM*	45%	?
CSc1nc2sc3c(c2c(=O)n1C)CCC3	3	.	.	-6%	29%	-13%
O=C(CSc1nnc(NC(=O)C2CC2)s1)NCc1cccs1	1	13%	-12%	-6%	37%	-12%
OCCN(CCCn1c(-c2ccncc2)nc2ccccc21)c1nc(CN2CCCCC2)cs1	-7	-22%	1%	-18%	7%	-1%
CCOC(=O)C1=C(CS(=O)(=O)c2ccc(F)cc2)NC(=O)NC1c1ccc(O)c(O)c1 (stereo not drawn)	5	14µM*	.	-30%	-21%	-34%
Cc1ccc(CN2C(=O)C(Cc3ccccc3)Nc3ncnc(N4CCN(c5ccccc5)CC4)c32)cc1 (stereo not drawn)	6	7%[2.33 µM]	-11%	-30%	52%	-33%
CCOc1ccc(-n2ccnc2SCC(=O)Nc2cc(C)ccc2C)cc1	.	6%[59 µM]	.	-8%	7%[57 µM]	?
